Screens from PubChem.
Hits are enriched below; roughly 9% of the tested compounds scored in any of these assays.
Lamin A splicing – changes lamin A minigene splicing in HeLa cells; HeLa LMNA splicing GFP/RFP minigene ratio, 48 h; Potency, µM (series often up to 46.1 µM), without a hit: at the highest dose ratio change, negative = inhibition, usual class: inhibitors; 200,000 compounds, 0.01% hits; AID 1487; active = well fitted inhibition curve with a large enough effect in the signal ratio, with a control signal flat, not every such curve was filed as active; inconclusive = small, poorly fitted or top-dose-only effect, or effect the other way, or a change in a side signal; the % refers to the signal ratio
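S3 HeLa cells stably expressing lamin A-EGFP splicing minigene plus DsRed2, 600 cells/well, 48 h compound exposure at 37C. Laser-scanning cytometry; analysed as GFP (500-530 nm)/RFP (575-640 nm) total intensity ratio; 0.5% DMSO vehicle.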
HPGD inh – blocks human HPGD enzyme activity; P15428; purified HPGD, NADH fluorescence kinetic, PGE2 substrate; Potency, µM, inactives show at the highest dose activity change, negative = inhibition, actives largely listed as inhibitors; 150,000 compounds, 4.3% hits; AID 894
Target sequence (P15428 whole entry, looked up): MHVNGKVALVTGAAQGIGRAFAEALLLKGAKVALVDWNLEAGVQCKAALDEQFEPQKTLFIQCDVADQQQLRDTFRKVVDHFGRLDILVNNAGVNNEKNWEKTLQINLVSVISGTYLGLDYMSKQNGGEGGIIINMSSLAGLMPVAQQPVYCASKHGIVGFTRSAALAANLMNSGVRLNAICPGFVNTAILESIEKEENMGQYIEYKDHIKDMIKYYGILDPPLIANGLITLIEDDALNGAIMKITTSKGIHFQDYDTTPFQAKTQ
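NADH formation kinetics: reaction with 30 uM PGE2 and 1 mM NAD+ (final), 20 nM enzyme, Tris-HCl pH 8 with Tween 20, after 15 min compound preincubation at room temperature. Fluorescence change, last versus first of five reads.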
KinaseGlo FLuc – counter-screen: inhibitors of Kinase-Glo firefly luciferase; Potency, µM (doses to about 38.3 µM), for inactives: at the top dose activity change, negative = inhibition, actives largely listed as inhibitors; 200,000 compounds, 0.28% hits; Kinase-Glo luciferase, ATP luminescence, 8 min; AID 1379; active = well fitted curve in the direction sought with a large enough effect; inconclusive = small, poorly fitted or top-dose-only effect, or another doubt; inactive = no such curve, though single readings can be large; an effect the other way counts as inactive or inconclusive; note: nearly all actives have a fitted effect of over 60% in size
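Substrate mix (final 50 mM imidazole pH 7.2, 50 mM KCl, 7 mM MgCl2, 10 uM ATP, 0.01% Tween 20, 0.05% BSA) plus pin-tool compound, then Kinase-Glo detection mix; 8 min ambient, luminescence read.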
ALDH1A1 block – inhibitors of human aldehyde dehydrogenase 1A1 | P00352 | 220,000 compounds, 7.3% hits | Purified ALDH1A1, NADH fluorescence, propionaldehyde substrate | Potency, µM (titrated, usually from 75.3 µM), without a hit: at the highest dose activity, negative = inhibition, hits mostly inhibitors;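 note: plate controls were no enzyme wells and a reference inhibitor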
Target sequence (P00352 whole entry, looked up): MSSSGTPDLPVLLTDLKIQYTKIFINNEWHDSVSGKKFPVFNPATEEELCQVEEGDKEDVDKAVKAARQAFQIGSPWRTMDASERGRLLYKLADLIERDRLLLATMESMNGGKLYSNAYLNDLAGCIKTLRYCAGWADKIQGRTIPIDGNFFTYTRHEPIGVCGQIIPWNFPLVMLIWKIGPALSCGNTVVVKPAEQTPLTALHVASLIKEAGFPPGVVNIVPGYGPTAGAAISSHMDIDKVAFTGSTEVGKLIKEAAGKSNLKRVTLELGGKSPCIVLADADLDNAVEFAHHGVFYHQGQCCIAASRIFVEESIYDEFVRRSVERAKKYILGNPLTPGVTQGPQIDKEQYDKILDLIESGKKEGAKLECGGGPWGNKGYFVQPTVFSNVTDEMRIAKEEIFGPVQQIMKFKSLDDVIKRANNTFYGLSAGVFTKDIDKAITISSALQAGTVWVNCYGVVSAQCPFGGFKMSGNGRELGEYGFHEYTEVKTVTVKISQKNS
IMPase Li cell – IMPase inhibition in cells with lithium potentiation | CHO-M1 cells, IP1 TR-FRET (IP-One), carbachol + lithium | Potency, µM (series often up to 59.4 µM), for the others: at the top dose activity, negative = IMPase inhibition, hits mostly inhibitors | 210,000 compounds, 0.35% hits | AID 1457; active = well fitted curve in the direction sought with a large enough effect; inconclusive = small, poorly fitted or top-dose-only effect, or another doubt; inactive = no such curve, though single readings can be large; an effect the other way counts as inactive or inconclusive;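 note: IP1 builds up when IMPase is blocked and the TR-FRET signal falls; plate controls were basal vehicle for no effect and high inhibitor control for full effect; nearly all actives have a fitted effect of over 50% in size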
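Lithium-sensitised IP1 accumulation assay; M1-expressing CHO cells treated 30 min at 37C with compound. Competitive antibody detection by time-resolved FRET followed a 10 min room-temperature lysis step.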
The depositor's hits bear a star; ? = inconclusive; . = no result given; ! = not active in a repeat; [ ] = another dose, or the depositor's remark. Unless noted, calls come from the whole dose curve; as a rule, active = well fitted inhibition curve with a large enough effect (not every such curve was filed as active); inconclusive = small, poorly fitted or top-dose-only effect, or another doubt; inactive = no such curve, though single readings can be large or run the other way. Unless noted, % is set by controls: 0 for no effect and ±100 for the full control effect; potency is the fitted concentration of half-maximal effect.

SMILES	Lamin A splicing	HPGD inh	KinaseGlo FLuc	ALDH1A1 block	IMPase Li cell
O=C(C1=C(O)C(=O)N(c2ncccn2)C1c1ccc(Cl)cc1)c1ccco1 (centres undefined)	-2%	-13%	2%	?	13µM*
CCOC(=O)C(=O)C1=C(N2CCOCC2)/C(=C\c2cccc([N+](=O)[O-])c2)CC1	-11%	32µM*	7%	2.2µM*	21%
CCCCCC1=C2CNC(Cc3ccccc3)(C(=O)OC)C=C2C(C)C1=O (centres undefined)	.	-6%	-3%	-7%	-4%
CCOC(=O)C(C(=O)OCC)c1cc(Br)c2noc3c2c1C(=O)c1ccccc1-3	?	?	-11%	10µM*	77%[38.3 µM]
O=c1c(-c2ccc(Cl)cc2)nc2cnc(N3CCNCC3)nc2n1Cc1ccc(F)cc1	.	?	-1%	?	2%
CCN(C(=O)c1ccccc1)c1ccc([N+](=O)[O-])cc1	6%	-5%	-4%	5µM*	3%
FC(F)(F)c1cccc(NC(=S)NCc2ccccc2)c1	12%	28µM*	-2%	7%	17%[38.3 µM]
O=C(CONS(=O)(=O)c1ccc(Cl)cc1)NCCNc1ncc(C(F)(F)F)cc1Cl	-12%[46 µM]	.	0%	13µM*	-7%
O=C(CN1C(=O)c2cccc3cccc(c23)C1=O)N1CCN(Cc2ccc3c(c2)OCO3)CC1	-22%	-23%	3%	?	15%
Cc1cccc(NC(=O)/C(C#N)=C\c2cn(CC(=O)O)c3ccccc23)c1	.	.	5%	20µM*	9%
CC(C)(C)NC(=O)c1cnn(-c2ccccc2)c1C1CCN(C(=O)OC(C)(C)C)CC1	0%[46 µM]	.	.	.	.
Cn1c2ccccc2c2c3c(c4c5ccccc5n(CCC#N)c4c21)CNC3=O	.	.	.	-1%	3.5µM*
CCOc1ccc(CCNC(=O)c2c(C)oc3ncn(CC(C)C)c(=O)c23)cc1OCC	3%[46 µM]	.	.	.	.
COc1ccc(-n2c(O)c(/C=N/NS(=O)(=O)c3ccc(C)c([N+](=O)[O-])c3)c3ccccc3c2=O)cc1OC	?	.	-4%	?	1%
Cc1ccc(/C=C(\C#N)C(=O)NC(C)C)o1	-1%[46 µM]	.	6%	?	1%
Cc1cc(C(=O)CCl)c(C)n1-c1cccc([N+](=O)[O-])c1	-12%[46 µM]	.	2%	0.32µM*	4%
COc1ccc(CC(=O)NCc2nnc(SCC(=O)Nc3cccc(F)c3)n2C)cc1	-6%[46 µM]	.	-1%	-8%	6%
CC(=O)c1sc2nc(-c3cccs3)cc(C(F)(F)F)c2c1N	5%	-29%	-5%	?	-21%[38.3 µM]
CC(=O)OCC(=O)NCC(=O)c1c[nH]c2ccccc12	2%	16µM*	1%	-4%	10%
CCOC(=O)C1CCN(C(=O)Nc2ccc(NC(=O)C3CCN(C(=O)OCC)CC3)cc2)CC1	4%	-5%	1%	-2%	3%[38.3 µM]
CCn1c(C(=O)NCCCc2ccccc2)cc2sccc21	?	-17%	6%	-8%	-1%
COc1ccc(C(=O)CCC(C)(C)[N+](=O)[O-])cc1OC	5%[46 µM]	.	2%	8.9µM*	-2%
C=C(CC)C(=O)c1ccc(OCC(=O)O)c(Cl)c1Cl	?	-27%	-2%	14µM*!	-1%
O=C1/C(=C/c2ccccc2)CCCc2ccccc21	-7%	-1%	-5%	-9%	-3%
O=C(Cn1c(=O)oc2cc(S(=O)(=O)N3CCCC3)ccc21)NCc1ccccn1	-8%	-6%	2%	18µM*	49%[38.3 µM]
SMILES	Lamin A splicing	HPGD inh	KinaseGlo FLuc	ALDH1A1 block	IMPase Li cell
Cc1ccc(N/C=C(\C2OC(=O)c3ccccc32)[N+](=O)[O-])c(C)c1 (centres undefined)	.	.	1%	3.5µM*	10%
CCCc1ccc(C#N)c(SC2CC(=O)N(c3ccc(OC)cc3)C2=O)n1 (centres undefined)	?	.	-2%	?	13%
Cn1c(N=Nc2ccccc2)nc2ccccc21	?	-22%	0.89µM*	-6%	33%
C=CC1=C2C=C(C3CC3)N(CCCCO)C=C2C(=O)C(C)(OC(=O)c2ccco2)C1=O (centres undefined)	-4%[9.22 µM]	1%	-2%[7.66 µM]	2%[13.5 µM]	3%
CC(=O)N1CCCc2cc(S(=O)(=O)NCc3ccc(N(C)C)cc3)ccc21	-14%[46 µM]	.	.	.	.
CCCNC(=O)OC[C@@H]1O[C@H](CCO/N=C\c2ccc(C(=O)N3[C@H](c4ccc(C)cc4)[C@@H](C)CC[C@H]3C(=O)OC)cc2)C=C[C@@H]1Oc1ccc(OC)cc1	.	.	.	-5%[13.5 µM]	.
CCOc1ccccc1Nc1cc(C)nc2nc(C)nn12	-1%	1.6µM*	2%	-6%	8%
OCCC1CN(CCCn2cccn2)CCN1Cc1ccccc1 (centres undefined)	2%[46 µM]	.	2%	-8%	13%
Cc1cc(Oc2ccc(=O)n(C)n2)nc(=S)[nH]1	-19%[46 µM]	.	0%	-4%	-11%
O=C1CN(C(=O)c2ccccc2)c2ccccc2N1	3%	-17%	0%	0%	10%[38.3 µM]
O=C(c1cc(=O)[nH]c2ccccc12)N1CCN(c2ccc([N+](=O)[O-])cc2)CC1	.	.	.	3µM*	.
Cc1cccc(N(C)S(=O)(=O)c2ccc3[nH]c(=O)c(=O)[nH]c3c2)c1	-1%	14µM*	-3%	?	-17%[38.3 µM]
COc1ccc(C(=O)Nn2c(SCC(=O)NCc3ccco3)nc3ccccc3c2=O)cc1	-2%	-20%	-28%	-8%	-4%[38.3 µM]
CC(=O)OC(C)C	.	-1%	.	5%	-7%
N#Cc1ccccc1-c1cncnc1NCc1cccnc1	-8%	?	-4%	28µM*	12%
COC(=O)COc1ccc(S(=O)(=O)Nc2cc([N+](=O)[O-])ccc2C)cc1	-13%[46 µM]	.	2%	4%	2%
N#C/C(=C/c1ccc(Sc2nc3ccccc3[nH]2)o1)c1cccc(Br)c1	?	?	2%	?	35%[38.3 µM]
CC(C)n1c(=S)[nH]c2scc(-c3cccs3)c2c1=O	.	.	.	13µM*	.
CCSC1=NSC2=NC(=O)/C(=C\c3coc4ccccc4c3=O)C(=N)N12	-17%	28µM*	-2%	?	0%
COc1ccc(C(=O)Nn2c(SCC(=O)N3CCC(C)CC3)nc3ccccc3c2=O)cc1	0%	?	13µM*	?	0%[38.3 µM]
CCOC(c1cc(OC)cc([N+](=O)[O-])c1OC)C(C)C(OC)[C@@H](C)/C=C/CC(=O)OC (some centres undefined)	.	.	.	0%[13.5 µM]	.
O=C(NN=C1CCCCCC1)c1cn(-c2ccccc2)nc1-c1ccccc1	-3%	-4%	1%	3.5µM*	8%
CCN(CCCNS(=O)(=O)c1ccc2c(c1)CCN2C(C)=O)c1cccc(C)c1	-11%	?	3%	?	21%[38.3 µM]
CC(C)CC(=O)Nc1nnc(S(=O)(=O)N2c3ccccc3CC2C)s1 (centres undefined)	5%[46 µM]	.	.	.	.
c1ccc(C(c2ccccc2)N2CCN(c3nc4ccccc4n4cnnc34)CC2)cc1	?	.	.	14µM*	.
CN(CCO)c1cc(Sc2nc3ccccc3s2)c2nonc2c1[N+](=O)[O-]	?	?	-1%	25µM*	23%[38.3 µM]
CCOC(=O)C1(CC2CCCCO2)CCN(Cc2cc3ccccc3[nH]2)CC1 (centres undefined)	.	.	-2%	1.3µM*	14%
